These results are taken from PubChem BioAssay (Tox21).

Experiment [1] can be described thus: Nuclear factor erythroid 2-related factor 2/antioxidant responsive element (Nrf2/ARE) small molecule agonists: qHTS cell viability counter screen in human keratinocytes (AID 1919968; active means well fitted curve in the direction sought with a large enough effect in the repeat runs; an effect the other way counts as inactive or inconclusive; further: nearly all actives have a fitted effect of over 55% in size; further: potency means the concentration at half of the fitted maximal effect). In outline:
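Parallel cytotoxicity read: KeratinoSens HaCaT cells, compound treatment 23 h, viability by CellTiter-Fluor fluorescence 1 h post-reagent.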
A general note: In qHTS, concentration-response curves come from the screen itself.

A short description of experiment [2]: Nuclear factor erythroid 2-related factor 2/antioxidant responsive element (Nrf2/ARE) small molecule agonists: luciferase reporter gene qHTS assay in human keratinocytes (AID 1919969). Further: nearly all actives have a fitted effect of over 35% in size. Further: potency means the concentration at half of the fitted maximal effect. On the technique in general: Reporter assays use an easily measured gene product as a stand-in for the process of interest.
For experiment [3], the target named is Gonadotropin-releasing hormone receptor (Homo sapiens) (UniProt P30968). As to the kind of experiment: Human gonadotropin-releasing hormone receptor (GnRHR) small molecule agonists, calcium flux assay in GnRHR-HEK293 cells (AID 1920063). Further: nearly all actives have a fitted effect of over 35% in size. In outline: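 Calcium flux, agonist mode, human GnRHR stably integrated in HEK293; dye 1 h at 37 C before compound; Ex/Em=480/540 kinetic read, 3 min; 15 concentrations, triplicate.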
Chain of Gonadotropin-releasing hormone receptor (Homo sapiens) (P30968 whole entry, looked up): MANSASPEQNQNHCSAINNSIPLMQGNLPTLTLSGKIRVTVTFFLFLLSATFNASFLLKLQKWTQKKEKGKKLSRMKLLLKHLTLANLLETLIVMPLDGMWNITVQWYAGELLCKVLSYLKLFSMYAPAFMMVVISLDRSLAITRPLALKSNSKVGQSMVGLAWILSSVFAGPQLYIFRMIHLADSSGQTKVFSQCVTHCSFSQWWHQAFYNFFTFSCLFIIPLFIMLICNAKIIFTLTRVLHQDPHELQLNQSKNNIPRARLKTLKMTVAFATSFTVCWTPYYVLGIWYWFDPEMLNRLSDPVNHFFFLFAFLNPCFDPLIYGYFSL
For orientation: Calcium assays in cells follow changes in intracellular calcium, usually with a dye or a luminescent sensor.

Experiment [4] is described as follows: G protein-coupled receptor (GPCR) small molecule agonists, calcium flux assay: HEK293 wild type cell line counter screen (AID 1920065). In outline: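 Non-specific calcium responders were flagged by adding DMSO-dissolved compounds to dye-loaded cells and reading 480/540 nm fluorescence each second for 3 min; ATP served as positive control.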
Experiment [5] can be described thus: p53 small molecule agonists, cell-based qHTS assay with human liver microsomes (AID 1963577).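 Further: p53 response element beta-lactamase reporter cells with liver microsomes plus NADPH.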 The gist of the method:
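Steps: plate p53RE-bla cells, incubate 5 h at 37 C; add compound in DMSO; add microsomes (0.5 mg/mL final) and NADPH (0.5 mg/mL final); incubate 16 h at 37 C; add LiveBLAzer, 2 h RT; read fluorescence.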

Experiment [6] in a line: p53 small molecule agonists, cell-based qHTS assay with rat liver microsomes (AID 1963578). In outline: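 Metabolic activation is supplied by rat liver microsomes with NADPH (each 0.5 mg/mL final). p53RE-bla cells incubate with compound 16 h at 37 C; reporter activity is measured by LiveBLAzer fluorescence.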
The nature of experiment [7]: p53 small molecule agonists, cell-based qHTS assay with human liver microsomes: qHTS cell viability counter screen (AID 1963579). Further: nearly all actives have a fitted effect of over 45% in size. In outline: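 After the 460/530 nm beta-lactamase read, CellTiter-Glo was added to the same wells and luminescence measured after 30 min at room temperature, giving viability of p53RE-bla cells treated 16 h with compounds plus microsomes and NADPH.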

A short description of experiment [8]: p53 small molecule agonists, cell-based qHTS assay with rat liver microsomes: qHTS cell viability counter screen (AID 1963580). Further: nearly all actives have a fitted effect of over 45% in size. The gist of the method:
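After the beta-lactamase ratio was read, CellTiter-Glo was added to the same wells and luminescence measured at 30 min; cells had been treated 16 h at 37 C with compounds, rat liver microsomes and NADPH (0.5 mg/mL final each).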

A short description of experiment [9]: p53 small molecule agonists, cell-based qHTS assay: qHTS cell viability counter screen (AID 1963581). Further: nearly all actives have a fitted effect of over 45% in size. In outline: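 Multiplexed with the reporter read, a CellTiter-Glo step (30 min, room temperature) gauges ATP-based viability of HCT-116 p53RE-bla cells after 16 h compound incubation at 37 C.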
Experiment [10] in a line: p53 small molecule agonists, cell-based qHTS assay (AID 1963582; active means well fitted activation curve with a large enough effect in the signal ratio in the repeat runs, not every such curve was filed as active; the % refers to the signal ratio). The gist of the method: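 Beta-lactamase reporter cells (p53RE-bla) treated with compounds for 16 h at 37 C; FRET substrate, 2 h, room temperature; fluorescence intensity.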
Experiment [11] addresses 5-hydroxytryptamine receptor 2A (Homo sapiens) (UniProt P28223). The experiment can be described thus: 5-hydroxytryptamine receptor 2A (HTR2A) small molecule antagonists, cell-based qHTS assay (AID 1963586). Further: nearly all actives have a fitted effect of over 45% in size. In outline:
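CHO cells stably expressing human HTR2A were plated for 18 h at 37 C, then loaded with calcium dye for 1 h. Compounds were preincubated 5 min at room temperature before DOI (4 nM solution) was added. Kinetic fluorescence was read for 3 min.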

The target is the same in experiment [12]. As to the kind of experiment: 5-hydroxytryptamine receptor 2A (HTR2A) small molecule agonists, cell-based qHTS assay (AID 1963587). Further: nearly all actives have a fitted effect of over 30% in size. The gist of the method: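 CHO cells stably expressing human HTR2A, plated 18 h, loaded with calcium dye 1 h at 37 C. Agonist mode: compounds added and intracellular calcium fluorescence recorded kinetically for 2 min at 1 sec intervals.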

Experiment [13] concerns the target Muscarinic acetylcholine receptor M1 (Homo sapiens) (UniProt P11229). As to the kind of experiment: Cholinergic receptor muscarinic 1 (CHRM1) small molecule antagonists, cell-based qHTS assay (AID 1963588). Further: nearly all actives have a fitted effect of over 40% in size. Further: potency means the concentration at half of the fitted maximal effect. In outline:
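Compounds were tested at 15 concentrations in three independent runs. Dye-loaded CHRM1-CHO cells were exposed 5 min at room temperature before stimulation by acetylcholine added at 50nM. Intracellular calcium was read kinetically on FDSS for 3 min.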

Experiment [14] shares this target. As to the kind of experiment: Cholinergic receptor muscarinic 1 (CHRM1) small molecule agonists, cell-based qHTS assay (AID 1963589). Further: nearly all actives have a fitted effect of over 35% in size. In outline: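 qHTS, 15-point titration, 3 independent runs: compounds pin-transferred onto dye-loaded CHRM1-CHO cells (human M1), calcium fluorescence followed every second to detect agonism.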
The nature of experiment [15]: cAMP Responsive Elements (CRE) small molecule agonists, cell-based qHTS assay (AID 1963590). The gist of the method: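 Quantitative HTS for CRE agonists: HEK 293T CRE-bla cells, overnight plating, 3 h compound incubation at 37 C/5% CO2, then 2 h room-temperature LiveBLAzer B/G FRET substrate loading.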
Experiment [16] is described as follows: cAMP Responsive Elements (CRE) small molecule antagonists, cell-based qHTS assay (AID 1963591; active means well fitted inhibition curve with a large enough effect in the signal ratio in the repeat runs, not every such curve was filed as active; the % refers to the signal ratio). The gist of the method:
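Fluorescence intensity from cleaved LiveBLAzer B/G substrate (2 h, room temperature) quantified CRE-bla activity in HEK 293T cells exposed 3 h to compound with 0.25 uM final NKH477.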

The target of experiment [17] is D(2) dopamine receptor (Homo sapiens) (UniProt P14416). The experiment can be described thus: Dopamine D2 receptor (DRD2) small molecule antagonists, cell-based qHTS assay (AID 1963595; active means well fitted inhibition curve with a large enough effect in the signal ratio in the repeat runs, with a control signal flat; the % refers to the signal ratio). In outline:
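Antagonist mode in DRD2-HEK293 cells: after compound addition with 0.1 mM Ro20-1724, cells received quinpirole (12 nM) and NKH477 (200 nM) for 30 min at room temperature; HTRF cAMP read after 1 h detection.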

Experiment [18] addresses KiSS-1 receptor (Homo sapiens) (UniProt Q969F8). The experiment can be described thus: Human kisspeptin (KISS1R) small molecule agonists, calcium flux assay in KISS1R-HEK293 cells (AID 1920064; active means well fitted curve in the direction sought with a large enough effect in the repeat runs; an effect the other way counts as inactive or inconclusive). The gist of the method:
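Triplicate 15-concentration series were applied to dye-loaded human KISS1R HEK293 cells, and agonist-evoked calcium fluorescence was captured for 3 min.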

The target in experiment [19] is Beta-2 adrenergic receptor (Homo sapiens) (UniProt P07550). The experiment can be described thus: Adrenergic beta2 receptor (ADRB2) small molecule antagonists, cell-based qHTS assay (AID 1963592). Further: nearly all actives have a fitted effect of over 50% in size. Further: potency means the concentration at half of the fitted maximal effect. In outline:
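Assay format: CHO-ADRB2 cells, 18-20hr seeding at 37C/5% CO2, then compound plus 1nM isoproterenol agonist mix for 0.5hr RT. Homogeneous time-resolved fluorescence cAMP detection after 1hr, expressed as 665/615 nm ratio.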

Experiment [20] concerns the target D(2) dopamine receptor (Homo sapiens) (UniProt P14416). The experiment can be described thus: Dopamine D2 receptor (DRD2) small molecule agonists, cell-based qHTS assay (AID 1963594). Further: nearly all actives have a fitted effect of over 35% in size. Further: potency means the concentration at half of the fitted maximal effect. The gist of the method:
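HEK293 cells stably expressing human DRD2, pre-treated with PDE inhibitor Ro20-1724 (0.1 mM final) and compound 10 min at room temperature, then stimulated with NKH477 (200nM […]) for 30 min. cAMP read by HTRF (665/620 nm).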

A number with no mark means an inactive call. Records with an inconclusive call do not appear. Active and inactive are the calls of the source. Unless noted, the call rests on the fitted dose curve.

Chain of D(2) dopamine receptor (Homo sapiens) (P14416 whole entry, looked up): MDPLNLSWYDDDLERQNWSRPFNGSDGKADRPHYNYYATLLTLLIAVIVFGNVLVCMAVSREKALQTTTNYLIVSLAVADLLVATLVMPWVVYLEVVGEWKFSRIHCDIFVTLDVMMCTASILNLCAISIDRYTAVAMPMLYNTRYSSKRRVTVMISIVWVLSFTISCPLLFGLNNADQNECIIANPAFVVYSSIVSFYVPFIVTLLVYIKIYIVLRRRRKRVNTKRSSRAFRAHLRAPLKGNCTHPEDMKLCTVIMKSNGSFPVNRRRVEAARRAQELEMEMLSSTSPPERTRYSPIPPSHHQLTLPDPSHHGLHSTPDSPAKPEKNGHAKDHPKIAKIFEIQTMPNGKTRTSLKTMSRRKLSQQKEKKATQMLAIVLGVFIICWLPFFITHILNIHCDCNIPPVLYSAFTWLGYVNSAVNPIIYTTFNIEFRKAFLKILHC
Chain of KiSS-1 receptor (Homo sapiens) (Q969F8 whole entry, looked up): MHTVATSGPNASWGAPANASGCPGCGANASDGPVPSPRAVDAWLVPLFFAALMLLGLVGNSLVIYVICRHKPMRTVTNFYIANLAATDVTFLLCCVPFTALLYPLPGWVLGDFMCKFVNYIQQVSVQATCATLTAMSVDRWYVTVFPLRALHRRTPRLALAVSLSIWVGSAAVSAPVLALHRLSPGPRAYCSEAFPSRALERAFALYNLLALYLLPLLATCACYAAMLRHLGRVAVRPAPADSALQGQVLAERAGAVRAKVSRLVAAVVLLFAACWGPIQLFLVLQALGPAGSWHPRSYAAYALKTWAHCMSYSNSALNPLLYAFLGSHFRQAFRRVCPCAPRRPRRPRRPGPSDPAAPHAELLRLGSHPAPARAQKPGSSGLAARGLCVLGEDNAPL
Chain of 5-hydroxytryptamine receptor 2A (Homo sapiens) (P28223 whole entry, looked up): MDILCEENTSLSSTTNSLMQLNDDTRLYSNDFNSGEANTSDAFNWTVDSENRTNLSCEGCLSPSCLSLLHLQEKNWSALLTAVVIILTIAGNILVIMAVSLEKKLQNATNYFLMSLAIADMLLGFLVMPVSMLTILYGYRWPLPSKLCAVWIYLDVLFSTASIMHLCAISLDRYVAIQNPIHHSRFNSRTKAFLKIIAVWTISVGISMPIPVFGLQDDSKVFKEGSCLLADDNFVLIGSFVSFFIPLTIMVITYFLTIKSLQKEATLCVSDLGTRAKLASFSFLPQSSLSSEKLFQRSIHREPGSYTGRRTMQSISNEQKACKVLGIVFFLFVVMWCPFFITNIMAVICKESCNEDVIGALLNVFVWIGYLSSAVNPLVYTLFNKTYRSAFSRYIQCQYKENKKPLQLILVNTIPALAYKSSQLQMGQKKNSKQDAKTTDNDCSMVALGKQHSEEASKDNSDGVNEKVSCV
Chain of Muscarinic acetylcholine receptor M1 (Homo sapiens) (P11229 whole entry, looked up): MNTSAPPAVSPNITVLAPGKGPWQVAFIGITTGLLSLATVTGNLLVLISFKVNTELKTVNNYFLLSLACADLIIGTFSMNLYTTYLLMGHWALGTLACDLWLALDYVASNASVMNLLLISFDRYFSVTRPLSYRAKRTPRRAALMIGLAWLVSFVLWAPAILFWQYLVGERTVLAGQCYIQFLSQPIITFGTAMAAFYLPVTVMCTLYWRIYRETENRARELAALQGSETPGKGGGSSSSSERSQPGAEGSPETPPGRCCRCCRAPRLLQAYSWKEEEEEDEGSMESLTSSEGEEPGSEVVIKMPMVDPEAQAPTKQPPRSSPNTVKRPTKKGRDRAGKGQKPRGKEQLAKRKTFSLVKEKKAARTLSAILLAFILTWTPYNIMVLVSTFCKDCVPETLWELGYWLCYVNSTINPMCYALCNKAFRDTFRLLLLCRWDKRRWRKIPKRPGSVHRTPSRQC
Chain of Beta-2 adrenergic receptor (Homo sapiens) (P07550 whole entry, looked up): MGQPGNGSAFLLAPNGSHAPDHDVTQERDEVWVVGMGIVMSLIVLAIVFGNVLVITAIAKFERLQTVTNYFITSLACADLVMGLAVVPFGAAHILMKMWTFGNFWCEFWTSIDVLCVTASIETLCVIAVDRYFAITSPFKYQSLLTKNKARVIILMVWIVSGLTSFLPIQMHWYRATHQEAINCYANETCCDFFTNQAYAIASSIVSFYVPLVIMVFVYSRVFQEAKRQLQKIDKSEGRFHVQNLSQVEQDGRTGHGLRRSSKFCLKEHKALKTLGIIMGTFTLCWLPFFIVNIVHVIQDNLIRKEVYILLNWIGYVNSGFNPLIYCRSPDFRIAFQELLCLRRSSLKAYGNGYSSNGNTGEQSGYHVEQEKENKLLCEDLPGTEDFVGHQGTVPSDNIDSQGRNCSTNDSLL

For `CC(C(=O)O)c1ccc2c(c1)CC(=O)c1ccccc1S2` (stereo not given), the Potency result in [1], in experiment [2], in experiment [3], in experiment [5], in experiment [6] and in [7] was “inactive” throughout. The Potency result in [8], in [9], in experiment [10], in [11], in experiment [12] and in [13] was “inactive” throughout. The Potency result in experiment [14], in [15], in [16] and in experiment [17] was “inactive” in each case. In experiment [4], the result was inactive.
As for `C[C@@H]1CN(CCCn2c3ccccc3c3ccccc32)C[C@H](C)N1`, in experiment [1], the Potency is 26.6 µM (active). Moreover, the Potency entry in experiment [2], in experiment [3], in experiment [5], in experiment [6], in [8] and in [9] was “inactive” throughout. Also, the Potency result in experiment [10], in [11], in experiment [13], in experiment [14] and in [17] was “inactive” in each case. The outcome in [18] was inactive.
With `Cc1ccc2cccnc2c1`, the Potency entry in [1], in experiment [2], in [3], in experiment [5], in experiment [6] and in experiment [7] was “inactive” in each case. Moreover, the Potency result in experiment [8], in experiment [9], in [10], in [11], in experiment [12] and in [13] was “inactive” in each case. For the same compound, the Potency entry in experiment [14], in [15], in experiment [19], in [20] and in [17] was “inactive” each time. Also, the outcome in experiment [4] was inactive.
With `CCCCN(CCCC)C(=O)N(CCCC)CCCC`, the Potency result in experiment [1], in experiment [3], in experiment [5], in experiment [6], in [8] and in [9] was “inactive” throughout. Moreover, the Potency entry in experiment [11], in experiment [12], in experiment [13], in experiment [14], in experiment [16] and in experiment [20] was “inactive” in each case. Besides, in [2], the Potency is 61.1 µM (active). The outcome in [18] was inactive.
With `CC(CCc1ccccc1)NCC(O)c1ccc(O)c(C(N)=O)c1` (stereo not given), the Potency entry in [1], in experiment [2], in experiment [3], in experiment [6], in experiment [7] and in [8] was “inactive” throughout. Also, the Potency entry in experiment [15], in [16] and in experiment [17] was “inactive” each time. In addition, the result in experiment [18] was inactive. Further, the Potency in experiment [20] was 3.31 µM (active).
Consider `COc1ccccc1N1CCN(CCCNc2cc(=O)n(C)c(=O)n2C)CC1`, for which the Potency entry in experiment [1], in experiment [2], in experiment [3], in [5], in experiment [8] and in experiment [9] was “inactive” each time. The Potency result in experiment [10], in experiment [11], in experiment [12], in [14], in [15] and in [16] was “inactive” each time. Besides, the Potency result in experiment [17] is “inactive”. For the same compound, in experiment [18], the outcome was inactive. The Potency in experiment [13] was 10.3 µM (active); in experiment [19] it was 13.3 µM (active).
For `OC1CCCc2ccccc21` (stereo not given), the Potency result in [1], in experiment [2], in experiment [3], in experiment [5], in experiment [6] and in experiment [7] was “inactive” each time. In addition, the Potency entry in experiment [8], in [9], in experiment [10], in experiment [11], in experiment [12] and in experiment [13] was “inactive” throughout. Besides, the Potency entry in experiment [14], in [15], in experiment [16], in experiment [19], in experiment [20] and in experiment [17] was “inactive” in each case. For the same compound, the result in [4] was inactive.
Consider `O=[N+]([O-])c1cccc(I)c1`, for which the Potency result in [1], in experiment [2], in [3], in experiment [5], in [7] and in experiment [8] was “inactive” in each case. In addition, the Potency entry in experiment [9], in experiment [10], in experiment [11], in experiment [12], in experiment [13] and in experiment [14] was “inactive” throughout. The Potency result in [15], in experiment [19], in [20] and in experiment [17] was “inactive” each time. Also, the result in [18] was inactive.
